From ChEMBL document CHEMBL3988442, “University of Dundee, Small-Polar-MMV Screening Library” (2021)
Out of some 69,000 compounds screened, about 420 (0.61%) showed an effect of 50% or more. The sample as a whole holds a higher share of strong results than the screen did.

Target: T1, Histidine--tRNA ligase (Leishmania infantum) (UniProt A4I591)
T1 sequence (whole entry): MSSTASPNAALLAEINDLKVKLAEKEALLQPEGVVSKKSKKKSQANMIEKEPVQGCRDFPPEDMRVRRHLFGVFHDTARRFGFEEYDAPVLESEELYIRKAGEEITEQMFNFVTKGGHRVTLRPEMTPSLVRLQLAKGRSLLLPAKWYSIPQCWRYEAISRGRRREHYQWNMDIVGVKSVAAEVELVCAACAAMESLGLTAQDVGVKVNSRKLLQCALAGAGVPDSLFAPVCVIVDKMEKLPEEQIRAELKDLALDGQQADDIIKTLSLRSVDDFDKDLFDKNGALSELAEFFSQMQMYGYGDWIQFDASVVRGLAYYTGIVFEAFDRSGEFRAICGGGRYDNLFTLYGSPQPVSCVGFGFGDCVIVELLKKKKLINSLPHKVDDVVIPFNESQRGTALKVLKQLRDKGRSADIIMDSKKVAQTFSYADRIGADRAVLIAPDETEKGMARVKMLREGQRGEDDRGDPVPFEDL
Assay: Leishmania infantum Histidine tRNA synthetase (LdHisRS)
Format: functional
Set-up: scale not given: in the data most compounds retested in dose-response had high values
Settings: 30 µM

Compound	Percent Effect [%]
CSc1ccccc1CN1C[C@@H]2CC[C@H](C1)N(CC1CC1)C2=O	21.6
Cc1nnc(N2CC[C@H]3O[C@H](C(=O)NCc4ccccn4)CC[C@H]32)s1	20
CN(C)c1cccc(C(=O)N2C[C@H]3CC[C@@H]2CN(C(=O)C2CCC2)C3)c1	18.4
O=C(c1cnccn1)N1CCN2C[C@H](OCc3ccccc3)C[C@H]2C1	15.1
CC1CCN(S(=O)(=O)c2cccn(CC(=O)N3CCOCC3)c2=O)CC1	-7.77
CC(C)c1nccn1-c1cccc(C2CCCN(C3CCCC3)C2)n1 (configuration not stated)	22.9
CC(Nc1nc(-c2ccccc2)nc2c1CCNCC2)c1cccnc1 (configuration not stated)	16.4
NCC1Cc2cccc(-c3nccc(N4CCC(O)CC4)n3)c2O1 (configuration not stated)	34.3
CCN(CCN(C)C)c1nc(CCN)nc2sc(C)c(C)c12	54
O=C(c1ccncc1)N1CC[C@@H]2[C@@H](CC1)OCCN2c1cccnc1	17.5
N#Cc1ccsc1N1CCC(Sc2ccncc2)C1=O (configuration not stated)	53.1
CN1CC[C@@H]2[C@@H](CO[C@H]2CNC(=O)c2nccn2C)C1	16
COc1ccc(Oc2ncccc2F)cc1CN1CCCC1	15.8
Cc1csc(CNc2cccc(OCCN3CCCC3)c2)n1	23.2
O=C(NCCc1ccncc1)[C@@H]1CC[C@@H]2[C@@H](CCN2Cc2ccco2)O1	20
CCN1CC[C@@]2(C(=O)N(C)C)CCN(C(=O)NC(C)C)CC[C@@H]12	15.5
CN(C)C[C@H]1C[C@@H]2CN(C(=O)c3ccco3)C[C@@H]2O1	10.3
COCc1nc2cc(NCc3nc(C)cs3)ccc2o1	106
COc1cccc(CNc2nc(N3CCOCC3)ns2)c1OC	13.5

Compound	Percent Effect [%]
Cn1cc(NC(=O)NCc2ccoc2)ccc1=O	120
O=C(CSc1ccccc1)N1C[C@H]2CC[C@@H]1CN(Cc1ccncc1)C2	12.9
Cn1cc(C(C)(O)CNC(=O)c2cc(Br)cn2C)cn1 (configuration not stated)	25.5
CC(C)CN1C[C@@H]2OCC(=O)N(Cc3nccn3C)[C@@H]2C1	23
CCCN(C(=O)c1cccnc1)c1nc2c(s1)CCc1c-2cnn1C	101
Fc1cccc(CN2CCC(c3cc4ncccc4cn3)CC2)c1F	29.6
CS(=O)(=O)N[C@@H]1COC[C@@H]2CN(Cc3ccoc3)C[C@@H]21	6.94
CC(=O)N1CCN(C(=O)CNc2ccc3sccc3c2)CC1	27.2
c1csc(C2(NCc3csc(C4CC4)n3)CCCC2)n1	51.6
O=C(c1ccnnc1)N1C[C@H]2CN(Cc3cccc(F)c3)C(=O)[C@H]2C1	0.917
O=C(NCC1CC1)[C@@H]1CCO[C@@H]2CCN(CCc3ccccc3)C[C@H]21	13.7
CC(CCc1ccccc1F)C(=O)NS(=O)(=O)N(C)C(C)C (configuration not stated)	19.5
Cc1ccc(N2C[C@H]3OCC[C@H]3[C@H](C(=O)NC3CCC3)C2)nn1	11.8
Cc1ccc(NS(=O)(=O)c2cnn(-c3ccccc3)c2)c(C(=O)O)c1	69.6
c1ccc(CN2C[C@@H]3CC[C@H](C2)N(Cc2nnc(C4CC4)o2)C3)cc1	34
Cc1cc(N2CCC(CC(N)=O)CC2)nc(-c2ccncc2)n1	15.6
Cc1nccn1-c1ccc(NS(=O)(=O)c2cccnc2)cn1	33.7
N#Cc1ccc(N2CCCC3(CCN(c4cccnc4)CC3)C2)cc1	51.4
O=C(c1ccco1)N1C[C@H]2CCCN(Cc3ccc(F)cc3)[C@H]2C1	10.9

Compound	Percent Effect [%]
Cc1cc(NC(=O)CCc2ccsc2)n(C)n1	18.3
O=C(Cc1cccc(F)c1)N1C[C@H]2CN(Cc3cccnc3)C[C@H]2C1	3.85
CN(C)CCCN(C)c1nccc(N2CCN[C@H]3CS(=O)(=O)C[C@H]32)n1	12.9
O=C(NCC1CC1)[C@H]1C[C@H]2OCC[C@H]2N(Cc2ccoc2)C1	10.5
O=C1O[C@@H]2CN(Cc3cc4ccccc4s3)C[C@@H]2N1Cc1ccccn1	2.67
COc1ccccc1C1(CNc2nnc(C)c(C)c2C#N)CCOCC1	37
Cc1nccn1-c1cccc(C2CCCN(C3CCCCC3)C2)n1 (configuration not stated)	55.6
CNC(=O)[C@@H]1[C@@H](c2ccccc2)CN2CCN(Cc3cccs3)C[C@H]12	6.12
Clc1cc(NCc2ncc[nH]2)nc2[nH]ccc12	10.8
Cc1ccc(CN2CC[C@@H]3[C@@H](CO[C@H]3CN(C)C)C2)o1	10
CC(C)C(C)NC(=O)Nc1cccn(C)c1=O (configuration not stated)	63.4
CN(C)C(=O)N1C[C@@H]2CC[C@H](C1)N(Cc1ccc3nsnc3c1)C2	24
O=C(c1cscn1)N1CC[C@@H]2[C@@H]1CCN2c1ccccn1	10.5
Cc1ccc(-c2noc(CN3CCc4cncnc4C3)n2)cc1	25.7
Cc1nccc([C@@H]2C[C@@H]3CCN(S(C)(=O)=O)C[C@H]3O2)n1	22.6
Cn1nc2c(cc1=O)CN(c1nc3ccccc3s1)CC2	90.9
CCN(CC)C(CNC(=O)c1ccc(S(C)(=O)=O)cc1)c1ccco1 (configuration not stated)	19.2
COc1cccn(CC(=O)N2CCCC3(CCCCC3)C2)c1=O	110
CN(C)C(=O)CO[C@H]1CN(Cc2ccc3c(c2)OCO3)[C@@H]2COC[C@H]12	13.2
